Hits are enriched below; roughly 19% of the tested compounds scored in any of these assays.
Shiga inhibitor: inhibitors of Shiga toxin in Vero cells | Vero cells, Shiga toxin protein synthesis inhibition reporter | inhibition, % at 38.7 µM | hit rate 9.2% among 290,000 | AID 2315; in the data active = inhibition mostly above about 28%, no sharp cut-off; inactive = mostly below about 43%; note: 0% is about no effect
Pf growth 48h: inhibits P. falciparum growth in the first generation, 48 h. hit rate 5.9% among 310,000. P. falciparum luciferase growth in erythrocytes, 48 h. AID 504832. Potency, µM (series often up to 28.7 µM), for the others: at the highest dose activity change, negative = inhibition, most hits filed as inhibitors; note: potency is the fitted concentration of half-maximal effect; % is set by controls: 0 for no effect and ±100 for the full control effect
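Cell-based growth assay: transgenic P. falciparum expressing firefly luciferase, cultured in red cells within RPMI 1640 containing 0.5% w/v Albumax, 24 mM bicarbonate and gentamycin. A drop in luciferase activity indicates inhibition.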
SARS PLP yeast: inhibitors of SARS-CoV papain-like protease in yeast. S. cerevisiae expressing SARS-CoV PLpro, growth rescue. Potency, µM (series often up to 32.9 µM), without a hit: at the highest dose activity, positive = growth rescue, most hits filed as activators. hit rate 0.19% among 330,000. AID 485353; calls by dose curve; note: potency is the fitted concentration of half-maximal effect; 0% is about no effect; nearly all actives have a fitted effect of over 55% in size
Pf growth 96h: P. falciparum growth inhibition at 96 hour, primary screen for plastid delayed-death inhibitors. P. falciparum luciferase reporter growth, 96 h. Potency, µM (doses to about 28.7 µM), without a hit: top-dose activity change, negative = inhibition, hits mostly inhibitors. hit rate 6.9% among 320,000; note: potency is the fitted concentration of half-maximal effect; % is set by controls: 0 for no effect and ±100 for the full control effect
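Readout is luminescence from an integrated firefly luciferase in P. falciparum. Red cells, 2% hematocrit and 0.05% parasitemia final, were cultured with compound through two parasite generations (96 hours) at 37 C, 5% CO2.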
AMA1 RON2 block: disrupts binding of P. falciparum AMA1 to RON2. AlphaScreen AMA1-biotinylated RON2 peptide binding. Potency, µM (titrated, usually from 58.2 µM), inactives show at the highest dose activity change, negative = inhibition, usual class: inhibitors. hit rate 0.2% among 360,000;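 note: potency is the fitted concentration of half-maximal effect; 0% = vehicle wells and -100% = peptide control; nearly all actives have a fitted effect of over 45% in size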
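AMA1 (3D7) with his tag at 25 nM final met compounds first, then biotinylated RON2 peptide at 25 nM; detection used donor plus acceptor beads, 10 µg/mL apiece, read by AlphaScreen after 30 min at room temperature.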
Cycloheximide cs: counter-screen hit for Shiga toxin inhibitors, cycloheximide; cell reporter, cycloheximide protein synthesis inhibition counterscreen; max response, %; hit rate 12% among 300,000; in the data active = max response mostly above about 13%, no sharp cut-off; inactive = mostly below about 14%; note: read at 38.3 µM for the half of the compounds with a filed dose; 0% is about no effect
* marks the source's active call; other numbers are inactive results; i = inactive; ? = inconclusive; / = not tested or not shown; [ ] = remark or other dose. Unless noted, calls come from the whole dose curve; as a rule, active = well fitted curve in the direction sought with a large enough effect; inconclusive = small, poorly fitted or top-dose-only effect, or another doubt; inactive = no such curve, though single readings can be large; an effect the other way counts as inactive or inconclusive.

SMILES	Shiga inhibitor	Pf growth 48h	SARS PLP yeast	Pf growth 96h	AMA1 RON2 block	Cycloheximide cs
O=C1CCNc2cc3ccccc3cc21	32.1	?	-1.9%	/	-26.4%	24.9*
O=C(Nc1ccc(-c2ccc([N+](=O)[O-])cc2)cc1)c1ccccc1F	12.1	26.3%	-1.6%	10.1%	13.8%	16.1
CCOCCCN(C(=O)c1snc(C(N)=O)c1N)C(C(=O)NC1CCCC1)c1ccc(O)cc1 (stereo unspecified)	-4.3	-3.1%	-0.4%	?	8.8%	-5.7
CC(C)c1cc(C(N)=O)c(NC(=O)c2cccc(COc3ccc(Cl)cc3)c2)s1	199.7*	143.9%	-9.7%	/	-0.8%	70.0*
COc1ccc(CCNC(=O)c2cc(-c3ccccc3)c(N3CCOCC3)s2)c(OC)c1OC	-0.9	?	-7.2%	?	-11.4%	-1.4
O=C(CCSc1ccccc1)Nc1nccs1	36.1	11.5%	6.9%	/	0.0%	19.1*
OCCNCc1cccc2ccccc12	-8.5	24.1%	-0.1%	-27.9%	8.8%	3.2
COC(CNC(=O)c1ccc2c(c1)ncn2C1CCCCCC1)OC	4.0	-21.1%	-1.3%	?	-9.6%	-2.6
O=C(Cn1cnc([N+](=O)[O-])c1)Nc1ccc(Cl)cc1Cl	/	/	/	/	-1.8%	/
CC1(C)Cc2cccc(OCC(=O)N3CCN(S(=O)(=O)c4ccc(F)cc4)CC3)c2O1	-10.3	?	3.0%	9.28µM*	-12.5%	-3.4
COc1ccc(-c2nc(NC(=O)c3nc4nccc(C)n4n3)sc2C)cc1	-10.1	-7.9%	-1.7%	?	76.0%	10.3
CC(C)N1CCC(=NNC(=O)c2ccc(Br)o2)CC1	36.9*	?	1.0%	0.0%	44.4%	42.5*
O=C(CSc1nnc2c(n1)[nH]c1ccccc12)Nc1cccc(S(=O)(=O)N2CCOCC2)c1	-3.1	?	-0.5%	14.7µM*	0.8%	-3.3
CCOC(=O)CCCc1ccc(/C(C)=N/NC(N)=S)cc1	25.0	?	20.7%	?	35.8%	14.9*
O=C(c1ccc(-c2cc(O)c3ncccc3c2)cc1)N1CCNCC1	/	9.28µM*	-1.6%	9.28µM*	/	/
CN1CCc2nc(NC(=O)c3cccc(S(=O)(=O)N4CCc5ccccc54)c3)sc2C1	-13.8	5.86µM*	-2.7%	58.4%	-5.5%	-0.1
CC(C)N(NC(=O)c1cccc2ccccc12)C(C)C	17.5	23.8%	-2.7%	33.6%	-13.5%	-0.6
Cc1ccccc1CN1CCNC(=O)C1CC(=O)NC1CCCCCCC1 (stereo unspecified)	-3.8	?	-5.9%	2.62µM*	31.5%	-4.1
Cc1ccc(NC(=S)Nc2ccc(Cl)c(Cl)c2)c(OC(F)F)c1	-9.2	?	-89.6%	4.15µM*	9.2%	-1.2
COC(=O)c1ccc(NC(=O)CCc2c(C)nc3ncnn3c2C)cc1	13.9	-10.0%	-0.8%	13.3%	8.6%	-3.4
COc1ccccc1NC(=O)CC1COc2ccccc2O1 (stereo unspecified)	-23.0	3.6%	4.7%	/	-0.3%	-2.8
O=C1NC(NS(=O)(=O)c2ccc(Cl)cc2)(C(F)(F)F)C(=O)N1c1ccccc1 (stereo unspecified)	-27.3	-4.0%	-3.8%	?	5.7%	-1.7
CCOC(=O)C1CCN(C(=O)COc2ccc(S(=O)(=O)N3CCCC3)cc2C)CC1	-11.1	-21.0%	0.5%	3.29µM*	-3.4%	-1.2
COc1ccccc1OCC(=O)Nc1ccc(N2CCCCC2)cc1	17.9	-65.2%	-1.2%	21.2%	-16.4%	13.6
O=C(C=C=Nc1ccccc1)C(=O)N=C=Cc1ccccc1	71.7*	?	0.9%	?	2.2%	24.1*
SMILES	Shiga inhibitor	Pf growth 48h	SARS PLP yeast	Pf growth 96h	AMA1 RON2 block	Cycloheximide cs
COc1ccc(-c2ccc(C(=O)NCc3ccco3)c3occc23)c(C)c1	/	/	/	/	-19.2%	/
Cc1ccc(-n2ncc3c(=O)n(CC(=O)N(C)C)cnc32)cc1	8.4	11.1%	-3.9%	?	-0.6%	-3.1
CC(=O)Nc1ccc2nc(NC(=O)COc3ccccc3Cl)sc2c1	43.2*	28.1%	2.3%	i	3.2%	26.2*
Cc1ccc(CN2CC(N3CCC(c4ccccc4)CC3)CS2(=O)=O)cc1 (stereo unspecified)	/	/	/	/	-21.2%	/
Cn1c2ccccc2c2c(C(=O)NCC3CCCO3)cn(C3CCCC3)c(=O)c21 (stereo unspecified)	-4.0	?	-2.1%	4.15µM*	-1.9%	-1.3
CC(O)CNC(=O)c1ccc(-c2nn(C)c(=O)c3ccccc23)cc1 (stereo unspecified)	-6.8	/	2.0%	7.3%	5.9%	-2.2
COc1ccc(-c2nc(CSCC(=O)N3CCN(C(=O)c4ccco4)CC3)c(C)o2)cc1OC	25.1	/	3.0%	?	1.6%	-2.6
Cc1cccnc1N(C(=O)Nc1ccccc1)C1=NCC(C)(C)S1	89.9	?	1.8%	-22.1%	86.9%	6.6
COc1ccc2nc3cc(Cl)ccc3c(Nc3cc(C(C)C)c(O)cc3C)c2c1	27.1*	0.0208µM*	-5.8%	0.0657µM*	15.8µM*	7.7
COc1ccc(OCC(=O)Nc2ccc(-c3nc4cc(C)c(C)cc4o3)cc2)cc1	97.8*	/	/	/	/	50.6*
Cc1cccc(-c2cc3nc(C)cc(=O)n3[nH]2)c1	/	/	/	/	0.7%	/
COc1ccc(C(=O)NCc2nnc(SCC(=O)Nc3cc(C)on3)o2)cc1OC	-16.9	35.2%[1.15 µM]	-0.2%	33.2%	84.6%	-1.5
COc1cc(CN2CCN(Cc3ccc(C(F)(F)F)cc3)CC2)cc(OC)c1OC	/	?	2.2%	?	?	-0.9
COc1cc(NC(=O)c2ccc3c(SCC(=O)O)c4c(nc3c2)CCCC4)cc(OC)c1OC	-23.8	14.9%	2.4%	?	7.5%	0.6
Cc1ccc2c(c1)N(S(=O)(=O)c1ccc3c(c1)NC(=O)CC(=O)N3)CCO2	8.5	7.5%	0.0%	8.28µM*	10.3%	-1.2
CC(=O)OCc1nc2sc3c(c2c(=O)[nH]1)CCCC3	11.6	9.3%	0.6%	-10.5%	6.4%	-1.0
COc1ccc(CNS(=O)(=O)CCNC(=O)c2ccc(OC)cc2)cc1	/	3.6%	0.8%	-17.7%	20.2%	/
NNC(=O)c1ccc(Cl)cc1	42.7	12.6%	-0.5%	36.0%	32.5%	13.1
C[C@@H]1C(=O)N(S(=O)(=O)c2ccc([N+](=O)[O-])cc2)[C@H]1c1ccc(F)cc1	-11.4	/	/	/	/	-1.6
CCOC(=O)C(=CNc1ccc(N2CCCCC2)c(S(=O)(=O)Nc2ccccc2OC)c1)C(=O)OCC	/	/	/	/	-6.3%[11.6 µM]	/
Cc1[nH]c(=O)[nH]c(=O)c1S(=O)(=O)N1CCC(C(=O)N2CCN(c3cccc(C(F)(F)F)c3)CC2)CC1	10.5	10.4µM*	-1.5%	18.2%	-10.0%	-6.0
O=C(Nc1cccc(S(=O)(=O)N2CCCC2)c1)c1ccc2c(=O)n3c(nc2c1)CCCCC3	15.0	?	-7.7%	5.22µM*	-12.2%	7.0
Cn1c(CNC(=O)CCNC(=O)c2ccc(F)c(F)c2)cc(=O)n(C)c1=O	-7.7	41.9%	8.6%	45.7%	-1.8%	7.2
Cn1nc(-c2ccc(C(=O)Nc3ccc(F)cc3)cc2)c2ccccc2c1=O	-14.0	?	-0.9%	8.0%	-16.9%	-2.6
